Reference: ChEMBL document CHEMBL4513216, “Probing the Open Global Health Chemical Diversity Library for Multistage-Active Starting Points for Next-Generation Antimalarials” (ACS Infect Dis, 2020)
Out of some 69,000 compounds screened, about 8,600 (12%) showed an effect of 50% or more. What follows is part of a selection rich in strong results, with near analogues and random picks from the rest.

Tested on: Plasmodium berghei
Experiment: Screen against P. berghei liver stage (PbLuc), transformed with Luciferase, at 10uM
Type: functional, HepG2
Conditions: tested at 10 uM

SMILES | INHIBITION [%]
Cn1cc(CN2CCCC(CCc3ccc(F)cc3)C2)cn1 (stereo not given) | 59.2
CCOC1CCCN(C(=O)c2nn(-c3ccccc3F)cc2O)C1 (stereo not given) | 11.2
O=C1[C@@H]2CN(c3ncccc3Cl)C[C@]2(C(=O)O)CN1CC1CC1 | 39.1
CN(C)CCCNC(=O)c1cnc(Cc2ccc(F)cc2)s1 | 73.1
COC1C[C@@H]2CN(C(=O)c3cc4ccc(F)cc4[nH]3)C[C@@H]2C1 (stereo not given in full) | -36.1
COC(=O)c1cc(C(=O)N2CCCCC2C)n(-c2ccccc2)n1 (stereo not given) | 13.4
Cn1ccnc1CN1CCC2(CC(=O)N(c3ccc4c(c3)OCO4)C2)C1 (stereo not given) | 4.27
CNc1nc2c(s1)C(c1c(Cl)cccc1Cl)CC(=O)N2 (stereo not given) | 15
O=C(c1ccccn1)N1Cc2ccccc2OC2(CCOCC2)C1 | 48.4
Cc1ccc(C(=O)N2CC[C@@]3(O)CCN(C(=O)N(C)C)C[C@H]3C2)cc1Cl | 62.8
COCCCNC(=O)Cc1cc(-c2ccc3c(c2)OCO3)on1 | 65.7
c1ccc(-n2cc(CNCC3CCCN3c3cccnn3)cn2)cc1 (stereo not given) | 41.5
O=C(c1ccco1)N1CCOCC2(CCN(C3CCOCC3)C2)C1 (stereo not given) | 8.69
CCc1ncc2c(n1)CN(CC1CCCCO1)CC2 (stereo not given) | 9.35
Cc1nc(CCCNC(=O)[C@H]2CNC[C@@H](C(=O)N3CCCC3)C2)sc1C | 6.72
COc1ccc(CN2C[C@@H](OCc3csc(C)n3)[C@H]3COC[C@H]32)cc1 | -21.5
Cc1cc(C(=O)NCc2cccnc2N2CCCC(O)C2)[nH]n1 (stereo not given) | 34.5
O=C(c1cscn1)N1CCCC(n2cncn2)C1 (stereo not given) | -17.4
COC(=O)C(c1cc(F)ccc1F)N(C)C(=O)c1ccccn1 (stereo not given) | 36.1
COC[C@H]1CN(CC2CC2)C(=O)[C@@H]2CCN(Cc3ccoc3)CC[C@H]12 | 11.3
COc1ccc(OC)c(CNc2nnc(C(C)(C)C)o2)c1 | -10.9
COCCNc1c(-c2ccc(C)cc2)c(=O)c1=O | 25.3
COc1cc(Cl)ccc1C(=O)NCc1nncn1C | 52.3
Cc1cn2nc(N3CCN(Cc4nc(C(C)C)no4)CC3)sc2n1 | 42
Cc1cc(C)nc(N2CCC(NCCSc3nnnn3C)CC2)n1 | 35.1
CCNC(=O)[C@@H]1C[C@H](N)CN1C(=O)CCc1ccccc1Cl | -6.83
Cc1nc2c(c(=O)[nH]1)CN(C(=O)CCC1CCCN(C)C1)C2 (stereo not given) | 48.2
O=S(=O)(c1cn[nH]c1)N1CCC(O)(CN2CCOCC2)C1 (stereo not given) | 38.5

SMILES | INHIBITION [%]
c1cnc(NCc2cncc3c2CCN(Cc2ccoc2)C3)nc1 | 19.4
COc1cc(CNCCn2cc(C)cn2)c2c(c1)CC(C)O2 (stereo not given) | 75.2
Cc1ccc(N2CC(c3nccc(C)n3)C2)nn1 | 19.64
NC(=O)CC1CCCN(C(=O)NCC2(c3cccs3)CCCC2)C1 (stereo not given) | -9.51
O=C(CN1C(=O)CCC1=O)N1CCOCC1 | 59.8
Cc1ccc(CC(=O)N2CCCCC2Cn2cccn2)cn1 (stereo not given) | 30.3
C/C=C(\C)CN1C[C@H](NC(=O)CCOC)[C@@H](c2ccc(C)o2)C1 | 63.5
COc1ccc(CN2CCc3ncnc(C4CC4)c3CC2)cc1 | 47.4
CCc1nc2c(N3CCCC(c4nccn4CCOC)C3)ncnc2o1 (stereo not given) | 29.1
CCc1cn[nH]c1C1CCN(c2cc(C)c3cc(OC)ccc3n2)CC1 | 26.6
CCN(Cc1cccs1)S(=O)(=O)N(C)C(C)C | 44.3
Cc1sc(C(=O)O)cc1S(=O)(=O)Nc1c(F)cccc1-n1cccn1 | -28.8
COc1ncc(C2(O)CCN(Cc3ccccc3O)CC2)c(OC)n1 | 65.5
CCOc1cc(C(=O)N2CCCC2)cc2occc12 | 50.7
CC(c1ccc(F)cc1)n1ccnc1-c1cc2n(n1)CCCNC2 (stereo not given) | 58.3
CC(C)C(=O)N1CCCC(c2ncncc2-c2ccncc2)C1 (stereo not given) | 48.3
O=C(NCc1nccs1)N1CCOC(c2ccccc2Cl)C1 (stereo not given) | 19.9
Cc1ccc(C(=O)N2CCC(n3cc(CO)nn3)CC2)cn1 | 55.9
CCc1noc(CN2CCCN(C(C)=O)CC2)n1 | 25.6
Cc1cccc(CNC[C@H]2Cn3cc(-c4ccccc4)nc3CO2)n1 | -23.2
CN(C)S(=O)(=O)N1CC[C@]2(C[C@H](Oc3cccnc3)CO2)C1 | 0
Cc1cn[nH]c1C1COCCN1Cc1cscn1 (stereo not given) | 25.85
CCOc1c(OC)cc(C=Cc2ncc(C(=O)NC)s2)cc1OC | 52.6
CC(C)NC(=O)N1CCN(CCn2cccn2)c2ncccc2C1 | 5.89
CCC(CO)N(Cc1ccc(F)cc1)Cc1c(C)nn(C)c1Cl (stereo not given) | -8.66
O=C(c1cccnc1)N1CCC2(CC1)CC(Oc1ccccc1)CO2 (stereo not given) | 34.4
Cc1cnn(CC2CCCN2C(=O)c2cccc(F)c2F)c1 (stereo not given) | -65.3
